Assay results: PubChem BioAssay

Each molecule was assayed on Sonic hedgehog protein (Shh) (assay: Sonic hedgehog microarray binding compounds – biochemical, small-molecule microarray, 635/667 nm fluorescence, primary screen (AID 1151;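 note: Shh protein binding to compounds spotted on small-molecule microarray slides; score combines spot fluorescence intensity with signal-to-noise across triplicate slides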)). Conditions: 635 nm fluorescence, higher = more signal.

Q: How did the composite z-score turn out when `C=CCOC(=O)[C@@H]1[C@H]2C(=O)O[C@H](c3ccccc3)[C@H](c3ccccc3)N2[C@H](c2ccc(OCCOC(=O)[C@H]3C[C@H]4C(=O)N5CCC[C@H]5C(=O)N4[C@H]3c3ccc(O)cc3)cc2)[C@@]12C(=O)Nc1ccccc12` was run?
A: 1.68

Q: `C[C@@H]1CC[C@H]2C(=O)N3[C@@H](CC[C@@H](C)[C@@H]3c3cccc(N4CCOCC4)c3)C(=O)N2[C@H]1c1cccc(N2CCOCC2)c1` was tested. Which composite z-score did it give?
A: 0.106

Q: For `COc1ccc(-c2ccccc2[C@@H]2N[C@H](C(=O)O)CC[C@H]2C)cc1`, which composite z-score is on record?
A: 0.289

Q: For `CN1CCC(CCCO)=CC1C1CC1` (stereo unspecified), which composite z-score is on record?
A: 1.23

Q: With `C=CCC(OC(C)=O)[C@@H]1[C@@H](N(Cc2cc3ccccc3o2)C(=O)c2ccc(C)cc2)c2cc(OCCCO)ccc2N1C(=O)c1ccc2ccccc2n1` (stereo partly specified) as the molecule, how does the composite z-score read?
A: 0.609

Q: With `C[C@H]1COC(=O)[C@H](Cc2ccccc2)NC(=O)[C@@H](C)COC(=O)[C@H](Cc2ccccc2)NC1=O` as the molecule, how does the composite z-score read?
A: 1.13

Q: Which composite z-score does the source give for `CCN1C(C)=C(C(=O)OC)[C@@H](c2ccccc2)N2C(=O)[C@@]3(C(=O)OC)O[C@@]12[C@@H]1C(=O)N(c2ccccc2)C(=O)[C@@H]13` here?
A: 0.798

Q: With `CCCC/C=C/[C@H]([C@@H](O)Cc1ccccc1)N(CC#Cc1ccccc1)Cc1ccccc1Br` as the molecule, how does the composite z-score read?
A: -1.29

Q: With `Cc1ccc(S[C@]2(C(=O)NCCCN(C)C)CC(=O)N(C3CCCCC3)[C@@H]2c2ccc(CO)cc2I)cc1` as the molecule, how does the composite z-score read?
A: 0.0709

Q: How did the composite z-score turn out when `CO[C@@H]1COC(=O)[C@H](C)NC(=O)CC=C[C@@H](C)[C@H](NS(=O)(=O)c2ccc(C)cc2)COC(=O)CC=C[C@@H]1C` was run?
A: 0.0208

Q: Which composite z-score does the source give for `C=CCNC(=O)[C@H]1[C@@H]2C(=O)O[C@@H](c3ccccc3)[C@@H](c3ccccc3)N2[C@@H](c2ccccc2OCCO)[C@]12C(=O)N(C(=O)OCCOC)c1ccc(C#CCC(C(=O)OC)C(=O)OC)cc12` here?
A: 1.81

Q: How did the composite z-score turn out when `CC(=O)NCCCC[C@@H]1NC(=O)[C@@H]2C[C@H](C(=O)NCCCCCCN(C)C)[C@H](c3ccc(O)cc3)N2C1=O` was run?
A: 1.43

Q: `O=C(NCC(O)CO)[C@]1(Cc2ccccc2)N=C(c2ccc(OCCCO)cc2)O[C@@H]1c1ccccc1` (stereo partly specified) was tested. Which composite z-score did it give?
A: -0.617

Q: For `C[C@H]1NC(=O)[C@@H](C)NC(=O)[C@@]23C(=O)N[C@@H](Cc4ccccc4)C2[C@H](C)[C@@]2(C)O[C@H]2C3/C=C/C/C=C\CNC1=O` (stereo partly specified), which composite z-score is on record?
A: 0.651

Q: For `CC(C)N1CC=CC23O[C@@H]4/C=C\CCCOC(=O)C4[C@H]2C(=O)N(CCO)[C@@H]3C1=O` (stereo partly specified), which composite z-score is on record?
A: 0.289

Q: For `C=CC[C@]1(C(=O)O)N=C(c2ccc(OCCCO)cc2)O[C@H]1c1ccccc1`, which composite z-score is on record?
A: -0.712

Q: With `CC(C)CNC(=O)[C@@]1(C)c2ccccc2C(=O)N(Cc2ccc(OC(F)(F)F)cc2)[C@H]1c1ccc(CO)cc1` as the molecule, how does the composite z-score read?
A: -0.406

Q: `CO[C@H]1COC(=O)[C@H](Cc2ccccc2)NC(=O)CC=C[C@@H](C)[C@H](OC)COC(=O)CC=C[C@@H]1C` was tested. Which composite z-score did it give?
A: 0.549

Q: For `C=C(COC)/C(=C/C[C@@H](OC(=O)c1ccncc1)c1ccc(OCCO)cc1)c1cc(C(=O)OC)ccc1OC`, which composite z-score is on record?
A: 0.811

Q: `CSCC[C@@H]1NC(=O)CC=C[C@@H](C)COC(=O)[C@H](CCSC)NC(=O)CC=C[C@@H](C)COC1=O` was tested. Which composite z-score did it give?
A: 0.493

Q: `O=C1OCC=C[C@H]2OC34C=CCN(Cc5ccccc5)C(=O)[C@H]3N(CCCCCO)C(=O)[C@@H]4[C@@H]12` (stereo partly specified) was tested. Which composite z-score did it give?
A: -1.09

Q: `Cc1ccc(S[C@]2(C(=O)NCCN3CCOCC3)CC(=O)N(C3Cc4ccccc4C3)[C@@H]2c2ccc(CO)cc2I)cc1` was tested. Which composite z-score did it give?
A: -0.678

Q: `COC(=O)C[C@H]1O[C@]2(C(=O)N(C)c3ccccc32)[C@@H](C)[C@@H]1[Si](C)(C)c1ccc(OC)cc1` was tested. Which composite z-score did it give?
A: 0.661

Q: Which composite z-score does the source give for `CC/C=C/C(=O)N(C[C@@H]1CCCO1)[C@@H]1CC(C(=O)NCCO)=C[C@H](Oc2c(I)cc(CO)cc2OC)[C@H]1O` here?
A: 0.239

Q: `C=C[C@H](OC)[C@@H](OC(=O)Nc1ccc(SC)cc1)c1ccc(OC)c(O)c1` was tested. Which composite z-score did it give?
A: 0.417

Q: `CN1C2C=C(c3ccc(CO)cc3)C(C3C(=O)N(C(N)=O)C(=O)C32)C1c1cccs1` (stereo unspecified) was tested. Which composite z-score did it give?
A: 1.4

Q: `C=CCN(C(=O)C1N(c2ccc(CCO)cc2)C(=O)C2C(C(=O)O)C3C=CC21O3)C(C)(C)C` (stereo unspecified) was tested. Which composite z-score did it give?
A: -1.34

Q: With `C=CCC1=C[C@H]2[C@H]([C@@H]3C=C[C@]2(CC=C)C(=O)[C@]32CO2)[C@@]2(CO2)C1=O` as the molecule, how does the composite z-score read?
A: 2.11

Q: How did the composite z-score turn out when `Cc1ccc(S[C@]2(C(=O)O)CC(=O)N(Cc3ccccc3)[C@@H]2c2ccc(CO)cc2)cc1` was run?
A: 0.0306

Q: With `CCCNC(=O)[C@@H]1c2ccccc2C(=O)N(Cc2cc(F)cc(C(F)(F)F)c2)[C@H]1c1ccc(CO)cc1` as the molecule, how does the composite z-score read?
A: 1.93

Q: With `O=C1c2ccccc2[C@](Cc2ccccc2I)(C(=O)O)[C@H](c2ccc(CO)cc2)N1C1CCCCC1` as the molecule, how does the composite z-score read?
A: 0.636

Q: Which composite z-score does the source give for `[N-]=[N+]=NCc1ccccc1C[C@]1(C(N)=O)N=C(c2ccc(OCCCO)cc2)O[C@H]1c1ccccc1CN=[N+]=[N-]` here?
A: -0.742

Q: `CO[C@H]1COC(=O)[C@H](C)NC(=O)CC=C[C@@H](C)[C@H](NS(=O)(=O)c2ccc(C)cc2)COC(=O)[C@@H](OCc2ccccc2)C=C[C@@H]1C` was tested. Which composite z-score did it give?
A: 0.96

Q: With `COC(=O)c1c(CC[C@@H](CO)NC(=O)N[C@H](Cn2cc(-c3cncn3C)nn2)C(C)C)oc(C(C)=O)c1C(=O)OC` as the molecule, how does the composite z-score read?
A: 0.75

Q: `C=C(COC)/C(=C/C[C@@H](OC(C)=O)c1cccc(OCCO)c1)c1cc(C(=O)OC)ccc1OC` was tested. Which composite z-score did it give?
A: 0.654

Q: `CC(C)[Si]1(C(C)C)O[C@@H](c2ccccc2)c2cc(C3CC3)nc(-c3ccc(Oc4ccccc4)cc3)c21` was tested. Which composite z-score did it give?
A: -0.239
